# Assay results: PubChem BioAssay (EPA / NIEHS)
# Records with an inconclusive call do not appear. The source holds several records for some structures; these can differ, active in one and inactive in another. Active and inactive are the calls of the source. Rule for the calls: active = hit-call score of the fitted dose curve at least 0.9, where 1 is the maximum; inconclusive = response in the unintended direction; inactive = score below 0.9.
# Read-out: Cytochrome P450 2B6 (Homo sapiens) (UniProt P20813)
# Experiment: CLD_CYP2B6_24hr: CellzDirect (CLD) Gene Expression Assay for xenobiotic metabolism (CYP2B6) at 24 hours (AID 2283686)
# Method: CLD_24hr is a cell-based, multiplexed-readout assay that uses hepatocyte, a human liver primary cell, with measurements taken at 24 hours after chemical dosing in a 96-well plate.CLD_CYP2B6_24hr is one of 16 assay component(s) measured or calculated from the CLD_24hr assay. It is designed to make measurements of mRNA induction, a form of inducible reporter, as detected with chemiluminescence signals by Quantitative Nuclease Protection Assay (qNPA) technology.Data from the assay component CLD_CYP2B6_24hr was analyzed at the endpoint, CLD_CYP2B6_24hr, in the positive analysis fitting direction relative to DMSO as the negative control and baseline of activity. Using a type of inducible reporter, gain-of-signal activity can be used to understand changes in the reporter gene as they relate to the gene CYP2B6. Furthermore, this assay endpoint can be referred to as a primary readout. To generalize the intended target to other relatable targets, this assay endpoint is annotated to the cyp intended target family, where subfamily is xenobiotic metabolism.
# Human hepatocyte cultures were treated daily for two consecutive days with fresh dosing solutions containing appropriate concentrations of the 320 ToxCast chemicals (chemical identities were blinded to CellzDirect and other ToxCast collaborators), vehicle control (0.2% DMSO), and positive control inducers as summarized in Table 1. Due to the large number of treatment groups and chemicals examined, the ToxCast chemicals were divided into two groups (spanning two independent cultures of hepatocytes from separate donor preparations (Hu778: ToxCast plates 1 and 2; Hu776: ToxCast plates 3 and 4). Each preparation of human hepatocyte cultures was treated with respective vehicle control, medium only control, set of six positive controls/reference chemicals for the five hepatic receptor pathways, and a subset of eight of the ToxCast chemicals (indoxacarb, pyrithiobac-sodium, norflurazon, cyhalofop-butyl, methomyl, thiram, acetochlor, and propiconazole). These replicate data, coupled with internal replicates designed within the blinded ToxCast chemical library, provided additional data to evaluate interindividual differences between hepatocyte preparations and their potential impact on chemical profiles.Cell morphology and integrity were evaluated using phase-contrast microscopy as an indicator of hepatocyte cell health (Tyson & Green, 1987). Cultures for each treatment group (i.e., media, vehicle [0.2% DMSO], positive control inducers [multiple concentrations], and the ToxCast chemicals [multiple concentrations]) were observed and cell morphology was assessed relative to vehicle control cultures at each harvest time point (0, 6, 24, or 48 h). […] Images were evaluated at the conclusion of the study to assess changes in cell integrity and account for the effects of chemical exposure on uncharacteristic changes in concentration-dependent gene expression profiles. The results from these determinations of apparent cytotoxicity were annotated (yes/no) alongside the corresponding qNPA data for reference.At the conclusion of each treatment period, hepatocyte cultures (96-well) were washed with 1 volume of HBSS, lysed by addition of 25 ul ArrayPlate lysis buffer (HTG, Tucson, AZ), and 70 ul/well of Denaturation Oil, denatured by incubation at 95C for 10 min, and frozen at approximately -70C until analysis by nuclease protection assay (qNPA) (Roberts et al., 2007). For qNPA analysis, cell lysates were thawed at 50C for approximately 30 min, qNPA probes were added, and samples were incubated at 95C for 10 min to begin the detection process by denaturing the target RNA, dissociating the duplexes and secondary structure hybridization. At the conclusion of the hybridization period, S1 nuclease reagent was added to each sample to digest all nonprotected nucleotides at 50C for 60-90 min. […]
SMILES,AC50,outcome
CC1(C)C(C=C(Cl)Cl)C1C(=O)OCc1cccc(Oc2ccccc2)c1 (stereo not given),7.12 µM (active),
CCN(CC)C(=O)c1cccc(C)c1,20 µM (active),
CCN(Cc1c(F)cccc1Cl)c1c([N+](=O)[O-])cc(C(F)(F)F)cc1[N+](=O)[O-],0.365 µM (active),
CN(C)C(=O)Nc1ccc(Cl)c(Cl)c1,2.49 µM (active),
CC(C)(c1ccc(O)cc1)c1ccc(O)cc1,,inactive
CC(C)(C)[C@@H](O)[C@@H](Cc1ccc(Cl)cc1)n1cncn1,2 µM (active),
COC(=O)c1cccc(C)c1S(=O)(=O)NC(=O)Nc1nc(OCC(F)(F)F)nc(N(C)C)n1,4.98 µM (active),
O=C(O)C1(C(=O)Nc2ccc(Cl)cc2Cl)CC1,,inactive
CCSC(=O)N(CC(C)C)CC(C)C,,inactive
CCCCC(CC)COC(=O)c1ccccc1C(=O)O (stereo not given),5.12 µM (active),
CCCN(CCC)C(=O)SCC,0.0274 µM (active),inactive
COC(=O)c1c(Cl)nn(C)c1S(=O)(=O)NC(=O)Nc1nc(OC)cc(OC)n1,,inactive
CCCCCCC(C)OC(=O)COc1nc(F)c(Cl)c(N)c1Cl (stereo not given),,inactive
N#CSCSc1nc2ccccc2s1,,inactive
CCOC(=O)COc1cc(-n2ncc(C(F)(F)F)c(C)c2=O)c(F)cc1Cl,6.56 µM (active),
CCCOC(=O)NCCCN(C)C,,inactive
CCCCCOC(=O)COc1cc(N2C(=O)C3=C(CCCC3)C2=O)c(F)cc1Cl,,inactive
CCCCOCCOCCOCc1cc2c(cc1CCC)OCO2,1.9 µM (active),
CCC(C)OC(=O)N1CCCCC1CCO (stereo not given),,inactive
COc1nc(C)nc(NC(=O)NS(=O)(=O)c2ccccc2OCCCl)n1,,inactive

SMILES,AC50,outcome
CSC(=O)c1cccc2nnsc12,,inactive
CCOC(=O)NCCOc1ccc(Oc2ccccc2)cc1,12.1 µM (active),
CCCCOC(=O)C(C)Oc1ccc(Oc2ccc(C(F)(F)F)cn2)cc1 (stereo not given),,inactive
c1ccc(Nc2ccccc2)cc1,6.82 µM (active),
COC(=O)c1ccc(CNS(C)(=O)=O)cc1S(=O)(=O)NC(=O)Nc1nc(OC)cc(OC)n1,,inactive
O=C(Nc1ccc([N+](=O)[O-])cc1Cl)c1cc(Cl)ccc1O,,inactive
C#CCOC(=O)[C@@H](C)Oc1ccc(Oc2ncc(Cl)cc2F)cc1,0.000411 µM (active),
CCCCOC(=O)[C@@H](C)Oc1ccc(Oc2ccc(C(F)(F)F)cn2)cc1,,inactive
CCOC(=O)C(C)Oc1ccc(Oc2cnc3cc(Cl)ccc3n2)cc1 (stereo not given),,inactive
Oc1ccc(C(c2ccc(O)cc2)C(Cl)(Cl)Cl)cc1,,inactive
CCCCC(CC)CN1C(=O)C2C3C=CC(C3)C2C1=O (stereo not given),9.04 µM (active),
COC(=O)CSc1cc(N=c2sc(=O)n3n2CCCC3)c(F)cc1Cl,2.48 µM (active),
COC(=O)c1ccccc1S(=O)(=O)NC(=O)Nc1nc(OC(F)F)cc(OC(F)F)n1,,inactive
c1ccc2[nH]c(-c3cscn3)nc2c1,,inactive
CCCN(CCC)c1c([N+](=O)[O-])cc(C(F)(F)F)c(N)c1[N+](=O)[O-],4.48 µM (active),
Cc1nn(C)c(Oc2ccccc2)c1C=NOCc1ccc(C(=O)OC(C)(C)C)cc1,20 µM (active),
C=CCOC(Cn1ccnc1)c1ccc(Cl)cc1Cl (stereo not given),0.135 µM (active),
COC(=O)c1ccc(I)cc1S(=O)(=O)NC(=O)Nc1nc(C)nc(OC)n1,,inactive
CCNc1nc(N)nc(Cl)n1,,inactive
